The structures appear in SMILES notation. Active and inactive are the calls of the source. Rule for the calls: active = hit-call score of the fitted dose curve at least 0.9, where 1 is the maximum; inactive = score below 0.9.

Read-out in test [1]: CFLAR gene, CFLAR (gene 8837)
Briefly: LTEA_HepaRG_CFLAR: Life Technologies and Expression Analysis (LTEA) Assay for CFLAR gene using HepaRG (AID 2283455). As to conditions: mRNA level, 48 h; actives raise or lower the signal. In outline:
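Differentiated HepaRG cells in serum-free induction medium were exposed 48 h in duplicate to eight half-log concentrations up to 100 uM in 0.5% DMSO; mRNA measured by TaqMan qRT-PCR, normalized to ACTB, GAPDH, POLR2A; bidirectional fitting versus DMSO.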

Read-out in test [2]: Forkhead box O1 (FOXO1), FOXO1 (gene 2308)
As to the kind of experiment: LTEA_HepaRG_FOXO1: Life Technologies and Expression Analysis (LTEA) Assay for Forkhead box O1 (FOXO1) using HepaRG (AID 2283456). The note with it: mRNA level, 48 h; actives raise or lower the signal. In outline: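 Differentiated HepaRG cells, in serum-free induction medium with 0.5% DMSO, exposed 48 h in duplicate to 8-point half-log series from 100 uM. FOXO1 mRNA measured by TaqMan qRT-PCR, normalized to ACTB, GAPDH, POLR2A; bidirectional fit versus DMSO.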

Test [3] is described as follows: CEETOX_H295R_TESTO: CeeTox H295R High-throughput Steroidogenesis Assay for Testosterone (TESTO) (AID 2283457). The note with it: actives raise or lower the signal. In outline:
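Testosterone secreted into the medium over 48 h by H295R cells (maximum passage 10) was quantified by LC-MS/MS after MTBE extraction. Fitted in both directions against DMSO, with concentrations diluted until MTT viability was ≥70%.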

Read-out in test [4]: growth arrest and DNA damage 45 (GADD45A), GADD45A (gene 1647)
Briefly: LTEA_HepaRG_GADD45A: Life Technologies and Expression Analysis (LTEA) Assay for growth arrest and DNA damage 45 (GADD45A) using HepaRG (AID 2283458). The note with it: mRNA level, 48 h; actives raise or lower the signal. The essentials:
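Differentiated HepaRG cells exposed 48 h in serum-free induction medium to 8 concentrations, top 100 uM in half-log steps, 0.5% DMSO. GADD45A mRNA quantified by qRT-PCR, normalized to ACTB, GAPDH and POLR2A; bidirectional fit versus DMSO.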

Read-out in test [5]: Forkhead box O3 (FOXO3), FOXO3 (gene 2309)
As to the kind of experiment: LTEA_HepaRG_FOXO3: Life Technologies and Expression Analysis (LTEA) Assay for Forkhead box O3 (FOXO3) using HepaRG (AID 2283459). The note with it: mRNA level, 48 h; actives raise or lower the signal. In outline: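 Differentiated human HepaRG cells, 48 h post-plating, exposed in duplicate for 48 h in serum-free induction medium; 8-point half-log series from 100 uM in 0.5% DMSO. FOXO3 mRNA by TaqMan qRT-PCR, normalized to ACTB/GAPDH/POLR2A; bidirectional fit versus DMSO.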

Read-out in test [6]: ABC Transporter (ABCB1), ABCB1 (gene 5243)
Briefly: LTEA_HepaRG_ABCB1: Life Technologies and Expression Analysis (LTEA) Assay for ABC Transporter (ABCB1) using HepaRG (AID 2283460). The note with it: mRNA level, 48 h; actives raise or lower the signal. In outline: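 HepaRG cells exposed in duplicate for 48 h in serum-free induction medium to eight half-log concentrations up to 100 uM in 0.5% DMSO. ABCB1 mRNA quantified by qRT-PCR, normalised to ACTB, GAPDH and POLR2A; fitted bidirectionally versus DMSO.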

Read-out in test [7]: growth arrest and DNA damage 45 (GADD45B), GADD45B (gene 4616)
Briefly: LTEA_HepaRG_GADD45B: Life Technologies and Expression Analysis (LTEA) Assay for growth arrest and DNA damage 45 (GADD45B) using HepaRG (AID 2283461). The note with it: mRNA level, 48 h; actives raise or lower the signal. In outline:
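Transcript level quantified by Fluidigm TaqMan qRT-PCR with three housekeeping genes for normalization, analyzed for up- or down-regulation against 0.5% DMSO. HepaRG cultures dosed 48 h at eight half-log concentrations up to 100 uM, duplicates.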

Read-out in test [8]: ABC Transporter (ABCC3), ABCC3 (gene 8714)
Briefly: LTEA_HepaRG_ABCC3: Life Technologies and Expression Analysis (LTEA) Assay for ABC Transporter (ABCC3) using HepaRG (AID 2283462). The note with it: mRNA level, 48 h; actives raise or lower the signal. The essentials:
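Transcript level by TaqMan qRT-PCR, normalised to three housekeeping genes, fitted in both directions relative to vehicle. Chemicals tested in duplicate at eight half-log concentrations up to 100 uM for 48 h on HepaRG cells (0.5% DMSO).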

Read-out in test [9]: ABC Transporter (ABCB11), ABCB11 (gene 8647)
As to the kind of experiment: LTEA_HepaRG_ABCB11: Life Technologies and Expression Analysis (LTEA) Assay for ABC Transporter (ABCB11) using HepaRG (AID 2283463). As to conditions: mRNA level, 48 h; actives raise or lower the signal. In outline: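 Differentiated human HepaRG cells in serum-free induction medium, dosed in duplicate for 48 h. Eight-point half-log series from 100 uM in 0.5% DMSO; ABCB11 mRNA by qRT-PCR, normalized to ACTB, GAPDH, POLR2A, fitted bidirectionally versus DMSO.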

Read-out in test [10]: ABC Transporter (ABCC2), ABCC2 (gene 1244)
Briefly: LTEA_HepaRG_ABCC2: Life Technologies and Expression Analysis (LTEA) Assay for ABC Transporter (ABCC2) using HepaRG (AID 2283464). As to conditions: mRNA level, 48 h; actives raise or lower the signal. The essentials: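 Endpoint is ABCC2 transcript level from qRT-PCR, normalized to three housekeeping genes and fitted bidirectionally relative to DMSO. Human HepaRG cells received test chemical for 48 h at up to 100 uM (8 points, half-log steps, 0.5% DMSO), duplicate wells.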

Read-out in test [11]: Broad substrate specificity ATP-binding cassette transporter ABCG2 (Homo sapiens) (UniProt Q9UNQ0)
As to the kind of experiment: LTEA_HepaRG_ABCG2: Life Technologies and Expression Analysis (LTEA) Assay for ABC Transporter (ABCG2) using HepaRG (AID 2283465). As to conditions: mRNA level, 48 h; actives raise or lower the signal. The essentials: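 Differentiated HepaRG cells were exposed for 48 h in serum-free induction medium to 8 half-log concentrations, top 100 uM, in 0.5% DMSO. ABCG2 mRNA was measured by qRT-PCR, normalized to ACTB, GAPDH and POLR2A, with bidirectional fitting versus DMSO.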

Read-out in test [12]: ATP-citrate lyase (ACLY), ACLY (gene 47)
Briefly: LTEA_HepaRG_ACLY: Life Technologies and Expression Analysis (LTEA) Assay for ATP-citrate lyase (ACLY) using HepaRG (AID 2283466). As to conditions: mRNA level, 48 h; actives raise or lower the signal. The essentials:
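Differentiated HepaRG cells exposed 48 h in serum-free induction medium to eight half-log concentrations up to 100 uM in 0.5% DMSO, duplicates. Transcript measured by Fluidigm TaqMan qRT-PCR, normalized to ACTB, GAPDH, POLR2A; bidirectional fit versus DMSO.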

Read-out in test [13]: Peroxisomal acyl-coenzyme A oxidase 1 (ACOX1) gene, ACOX1 (gene 51)
As to the kind of experiment: LTEA_HepaRG_ACOX1: Life Technologies and Expression Analysis (LTEA) Assay for Peroxisomal acyl-coenzyme A oxidase 1 (ACOX1) gene using HepaRG (AID 2283467). As to conditions: mRNA level, 48 h; actives raise or lower the signal. The essentials: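 HepaRG cells, plated 48 h then switched to serum-free induction medium, were exposed in duplicate for 48 h to 8-point half-log concentrations up to 100 uM in 0.5% DMSO. ACOX1 mRNA was measured by qRT-PCR, normalized to ACTB/GAPDH/POLR2A, and fitted bidirectionally versus DMSO.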

Read-out in test [14]: Alkaline Phosphatase, Placental (ALPP) gene, ALPP (gene 250)
As to the kind of experiment: LTEA_HepaRG_ALPP: Life Technologies and Expression Analysis (LTEA) Assay for Alkaline Phosphatase, Placental (ALPP) gene using HepaRG (AID 2283468). The note with it: mRNA level, 48 h; actives raise or lower the signal. In outline: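 ALPP transcript level, measured by qRT-PCR and normalized to three housekeeping genes (ACTB, GAPDH, POLR2A), after 48 h dosing of differentiated HepaRG in serum-free induction medium. Top concentration 100 uM with half-log dilutions (8 points, 0.5% DMSO, duplicates); bidirectional fitting relative to DMSO.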

Read-out in test [15]: Bcl-2 (BAD) gene, BAD (gene 572)
Briefly: LTEA_HepaRG_BAD: Life Technologies and Expression Analysis (LTEA) Assay for Bcl-2 (BAD) gene using HepaRG (AID 2283469). The note with it: mRNA level, 48 h; actives raise or lower the signal. The essentials: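 Differentiated HepaRG cells were exposed in duplicate in 0.5% DMSO for 48 h to eight-point half-log concentrations up to 100 uM. BAD mRNA was measured by Fluidigm TaqMan qRT-PCR, normalized to ACTB, GAPDH and POLR2A, and fitted bidirectionally against DMSO.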

Read-out in test [16]: Bcl-2 (BAX) gene, BAX (gene 581)
Briefly: LTEA_HepaRG_BAX: Life Technologies and Expression Analysis (LTEA) Assay for Bcl-2 (BAX) gene using HepaRG (AID 2283470). The note with it: mRNA level, 48 h; actives raise or lower the signal. The essentials:
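Differentiated HepaRG cells exposed 48 h in serum-free induction medium, eight half-log concentrations from 100 uM, in duplicate, 0.5% DMSO vehicle. BAX mRNA by TaqMan qRT-PCR, normalised to ACTB, GAPDH and POLR2A.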

Read-out in test [17]: adenosine kinase (ADK) gene, ADK (gene 132)
Briefly: LTEA_HepaRG_ADK: Life Technologies and Expression Analysis (LTEA) Assay for adenosine kinase (ADK) gene using HepaRG (AID 2283471). The note with it: mRNA level, 48 h; actives raise or lower the signal. The essentials:
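ADK expression quantified by qRT-PCR, normalised to three housekeeping genes, after 48 h exposure of HepaRG cells to eight concentrations (top 100 uM, half-log steps, duplicate, 0.5% DMSO). Up- or down-regulation fitted relative to vehicle.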

Read-out in test [18]: Alpha-fetoprotein (AFP) gene, AFP (gene 174)
Briefly: LTEA_HepaRG_AFP: Life Technologies and Expression Analysis (LTEA) Assay for Alpha-fetoprotein (AFP) gene using HepaRG (AID 2283472). The note with it: mRNA level, 48 h; actives raise or lower the signal. The essentials:
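Differentiated human HepaRG cells exposed 48 h in serum-free induction medium, 8-point half-log series from 100 uM in 0.5% DMSO, duplicate. AFP mRNA by qRT-PCR, normalized to ACTB, GAPDH, POLR2A; bidirectional fit vs DMSO.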

Read-out in a further test: BCL2L11 (gene 10018)
Briefly: LTEA_HepaRG_BCL2L11: Life Technologies and Expression Analysis (LTEA) Assay for Bcl-2 (BCL2L11) gene using HepaRG (AID 2283473). As to conditions: mRNA level, 48 h; actives raise or lower the signal. The essentials:
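BCL2L11 transcript levels are measured by Fluidigm qRT-PCR, normalized to three housekeeping genes. HepaRG cultures were plated 48 h, then treated 48 h with test chemical (top 100 uM, half-log, 0.5% DMSO vehicle); curves were fitted bidirectionally against DMSO.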

Read-out in test [19]: Apolipoprotein A-V (APOA5) gene, APOA5 (gene 116519)
As to the kind of experiment: LTEA_HepaRG_APOA5: Life Technologies and Expression Analysis (LTEA) Assay for Apolipoprotein A-V (APOA5) gene using HepaRG (AID 2283474). As to conditions: mRNA level, 48 h; actives raise or lower the signal. In outline:
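APOA5 transcript levels were quantified by qRT-PCR, normalized to three housekeeping genes, after 48 h chemical treatment of HepaRG cells (8 points, 100 uM maximum, half-log steps, 0.5% DMSO). Curves fitted in both directions against vehicle.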

Chain of Broad substrate specificity ATP-binding cassette transporter ABCG2 (Homo sapiens) (Q9UNQ0 whole entry, looked up): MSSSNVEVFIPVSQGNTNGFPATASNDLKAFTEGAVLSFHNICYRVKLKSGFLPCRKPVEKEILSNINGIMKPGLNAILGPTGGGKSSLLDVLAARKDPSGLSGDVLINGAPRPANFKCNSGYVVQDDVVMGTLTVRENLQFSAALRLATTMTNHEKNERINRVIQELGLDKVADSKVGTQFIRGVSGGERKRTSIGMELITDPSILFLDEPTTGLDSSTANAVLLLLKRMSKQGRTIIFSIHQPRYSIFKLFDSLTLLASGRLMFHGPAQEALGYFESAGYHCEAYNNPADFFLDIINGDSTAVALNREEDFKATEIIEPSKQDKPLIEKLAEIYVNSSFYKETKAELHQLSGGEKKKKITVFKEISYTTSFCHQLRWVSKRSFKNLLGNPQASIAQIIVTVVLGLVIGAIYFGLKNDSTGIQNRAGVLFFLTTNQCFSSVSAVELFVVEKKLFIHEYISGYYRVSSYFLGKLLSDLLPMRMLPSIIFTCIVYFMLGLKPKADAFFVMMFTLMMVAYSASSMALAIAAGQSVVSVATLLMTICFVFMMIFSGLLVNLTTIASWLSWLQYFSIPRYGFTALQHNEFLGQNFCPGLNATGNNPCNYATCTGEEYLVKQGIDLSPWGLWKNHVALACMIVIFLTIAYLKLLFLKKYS

What is called AC50 is the concentration giving half of the maximal activity seen. For the compound `O=C(O)Cn1c(=O)n(Cc2ccc(Br)cc2F)c(=O)c2ccc(Cl)cc21`, the outcome in test [1], in test [2], in test [3], in [4], in test [5] and in [7] was inactive. Further, the compound was called inactive in test [8], in test [9], in [10], in test [11], in test [12] and in test [13]. Also, the compound was classed as inactive (in test [14]; in test [15]; in [16]; in test [17]; in [18]; in the test with BCL2L11 (gene 10018)). Moreover, the compound was called inactive in test [19]. For the same compound, in test [6], the concentration at half-maximal activity (AC50) was 9.92 µM (active).
`CN1C(=O)N(c2ccccc2Br)Cc2cnc(Nc3ccc4c(c3)OCC(CO)O4)nc21` (stereo unspecified): the outcome (in test [1]; in test [5]; in [11]; in test [15]; with BCL2L11 (gene 10018)) was inactive. Also, the AC50 in test [2] is 39.2 µM (active); in test [4] it was 0.0221 µM (active); in [6] it was 89.9 µM (active); in test [7], 81.6 µM (active); in test [8] it was 28.6 µM (active); in test [9], 80.3 µM (active). The AC50 in test [10] was 77.1 µM (active); in [12], 50 µM (active); in test [13], 77.9 µM (active); in [14], 2.93 µM (active); in test [16] it was 12.9 µM (active); in test [18] it was 23.1 µM (active). The AC50 in test [19] is 90.3 µM (active).
On to `NCc1cccc(C2CCN(C(=O)c3ccc(C#Cc4ccccc4F)o3)CC2)c1`, for which the AC50 in test [1] is 89.9 µM (active); in [4], 78.9 µM (active); in [6], 50 µM (active); in test [9] it was 78 µM (active); in [10], 90.6 µM (active); in test [14], 46.2 µM (active). In addition, the AC50 in [18] is 83.7 µM (active); with BCL2L11 (gene 10018) it was 83.1 µM (active); in test [19], 80.5 µM (active). For the same compound, the call in [2], in test [5], in test [7], in [8], in [11] and in [12] was inactive. The compound was called inactive in [13], in [15] and in test [16].

(Values after PubChem BioAssay (EPA / NIEHS).)
